IL1B secr inh: qHTS for Inhibitors of Inflammasome Signaling: IL-1-beta AlphaLISA Primary Screen | THP-1 LPS/ATP IL-1B secretion, AlphaLISA, 16 h; stronger effect = lower value | activity change, % at 57.5 µM | 360,000 tested, 4.7% active; in the data active = activity change below about -50%; inconclusive = mostly about -30% to -49%; also: % is scaled to controls: 0 for no effect and ±100 for the full control effect
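THP-1 cells pretreated 1 hr with compounds (up to 57.5 uM final), then stimulated with LPS (250 ng/mL final) plus ATP (1.25 mM final); secreted IL-1B measured by AlphaLISA after 16 hr, decreased signal indicating inhibition.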
HepG2 tox: qHTS for Inhibitors of TGF-b: Cytotox Counterscreen; HepG2 CAGA-GFP viability, ATP luminescence, 18 h; Potency, µM (series often up to 46.1 µM), for the others: at the top dose activity change, negative = cytotoxicity, usual class: cytotoxic; 410,000 tested, 0.76% active; AID 588856, 2011; also: potency is read from the fitted curve at half-maximal effect
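CellTiter-Glo luminescence gave cytotoxicity after 18 hours at 37 degrees C. The cells were HepG2 CAGA-GFP in 1% FBS DMEM, stimulated with 500 pg/mL TGF-beta after compound addition. %Activity was normalised to no-cell wells (complete cell-killing) and DMSO (no toxicity), and curves were fitted and classified.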
DT40 TDP1 CPT: qHTS for Inhibitors of human tyrosyl-DNA phosphodiesterase 1 (TDP1): qHTS in cells in presence of CPT | chicken DT40 Tdp1-/-;hTDP1 cells + 20 nM CPT, ATP luminescence, 48 h | Potency, µM (doses to about 46.2 µM), without a hit: top-dose activity change, negative = growth inhibition, actives largely listed as inhibitors | 420,000 tested, 12% active | AID 686979, 2013; also: potency is read from the fitted curve at half-maximal effect; % is scaled to controls: 0 for no effect and ±100 for the full control effect; nearly all actives have a fitted effect of over 55% in size
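Chicken DT40 Tdp1-/- cells stably complemented with human TDP1 were seeded at 400 cells/well in medium containing 20 nM camptothecin, exposed to pin-transferred compounds, and grown at 37 °C for at least 48 hr. Viability was read as ATP luminescence.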
TGFb inhibitor: qHTS for Inhibitors of TGF-b. HepG2 CAGA-GFP TGF-b/SMAD3 reporter, GFP fluorescence, 18 h; TGF-beta stimulated, 500 pg/mL final. 410,000 tested, 1.2% active. Potency, µM (series often up to 46.1 µM), for inactives: at the top dose activity, negative = inhibition, most hits filed as inhibitors; also: potency is read from the fitted curve at half-maximal effect; % is scaled to controls: 0 for no effect and ±100 for the full control effect; nearly all actives have a fitted effect of over 65% in size
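Smad-responsive CAGA-GFP expression was quantified in HEPG2 cells exposed to compounds and 500 pg/mL final TGF-beta for 18 h at 37 degrees C; unstimulated wells defined full inhibition.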
TDP1 block: qHTS Assay for Inhibitors of Tyrosyl-DNA Phosphodiesterase (TDP1); recombinant TDP1, AlphaScreen DNA substrate cleavage; Tyrosyl-DNA phosphodiesterase 1 (Homo sapiens), Q9NUW8; Potency, µM (series often up to 130 µM), without a hit: at the top dose activity change, negative = inhibition, hits mostly inhibitors; 350,000 tested, 0.28% active; also: potency is read from the fitted curve at half-maximal effect; % is scaled to controls: 0 for no effect and ±100 for the full control effect; nearly all actives have a fitted effect of over 40% in size
Target sequence (Q9NUW8 whole entry, looked up): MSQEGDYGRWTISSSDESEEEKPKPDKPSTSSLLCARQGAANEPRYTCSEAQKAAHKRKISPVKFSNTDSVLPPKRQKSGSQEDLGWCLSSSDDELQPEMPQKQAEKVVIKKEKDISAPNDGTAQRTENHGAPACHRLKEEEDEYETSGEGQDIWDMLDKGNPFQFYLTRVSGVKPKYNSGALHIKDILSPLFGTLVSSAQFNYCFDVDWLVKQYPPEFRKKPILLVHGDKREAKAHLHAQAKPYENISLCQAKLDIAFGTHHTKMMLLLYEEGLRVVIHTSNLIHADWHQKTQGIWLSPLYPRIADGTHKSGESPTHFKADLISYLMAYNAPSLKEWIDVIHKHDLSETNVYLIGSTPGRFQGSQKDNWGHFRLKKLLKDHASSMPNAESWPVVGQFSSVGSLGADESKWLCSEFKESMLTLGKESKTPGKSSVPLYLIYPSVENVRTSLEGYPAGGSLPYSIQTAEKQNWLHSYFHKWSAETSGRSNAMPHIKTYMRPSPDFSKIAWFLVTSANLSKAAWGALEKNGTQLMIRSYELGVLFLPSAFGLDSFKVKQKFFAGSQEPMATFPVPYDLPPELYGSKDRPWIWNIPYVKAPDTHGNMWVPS
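Signal: AlphaScreen proximity between streptavidin donor and anti-FITC acceptor beads on intact substrate. Reaction: Tdp1 1 nM, substrate 15 nM final, 5 min RT after 15 min compound preincubation.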
TDP1 cell noCPT: qHTS for Inhibitors of human tyrosyl-DNA phosphodiesterase 1 (TDP1): qHTS in cells in absence of CPT; Potency, µM (doses to about 46.2 µM), without a hit: at the top dose activity change, negative = growth inhibition, hits mostly inhibitors; DT40 Tdp1-/- hTDP1 cells, no CPT, ATP luminescence, 48 h; 420,000 tested, 15% active; AID 686978, 2013; also: potency is read from the fitted curve at half-maximal effect; % is scaled to controls: 0 for no effect and ±100 for the full control effect; nearly all actives have a fitted effect of over 55% in size
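Growth kinetics read by CellTiter-Glo luminescence after ≥48 hr at 37 °C. Cells: DT40 Tdp1-/- stably carrying human TDP1, 400 per well, compound exposure in the absence of CPT (DMSO vehicle).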
* hit, by the source's call; ? = inconclusive; . = not tested or not shown; [ ] = another dose, or the depositor's remark. Most compounds without a hit are left out; they make up all but 18% or so of the library. Unless noted, calls follow the shape of the dose curve; as a rule, active = well fitted curve in the direction sought with a large enough effect; inconclusive = small, poorly fitted or top-dose-only effect, or another doubt; inactive = no such curve, though single readings can be large; an effect the other way counts as inactive or inconclusive.

SMILES	IL1B secr inh	HepG2 tox	DT40 TDP1 CPT	TGFb inhibitor	TDP1 block	TDP1 cell noCPT
COc1ccc(O)c(C(=O)c2cc(C#N)c(=O)n(-c3ccc(Cl)cc3)c2)c1	28	-11%	?	19%	-3%	?
CCc1nc(SCC(=O)Nc2ccc(OC)cc2[N+](=O)[O-])n[nH]1	0	2%	-19%	15%	-1%	-4%
NS(=O)(=O)c1ccc(CCNC(=O)C(=O)c2cn(CC(=O)N3CCOCC3)c3ccccc23)cc1	3	3%	8%	9%	1%	20%
COc1cccc(OC)c1-c1nn2c(-c3cc(-c4ccccc4)n[nH]3)nnc2s1	-2	-53%	18µM*	?	-8%	?
COc1cccc(Cn2c(=O)c(C)nc3cnc(Oc4cccc(Cl)c4)nc32)c1	.	.	-33%	.	.	23µM*
COCCNCCCOc1ccc(C(C)(C)c2ccccc2)cc1	-23	-16%	?	6%	-1%	?
O=C(Cc1nc2ccccc2[nH]1)c1ccc(Cl)cc1	-99*	-19%	?	4%	-13%	?
CC(C)C[C@H]1CN(CCCC[C@H]2CNC(=O)C(=O)N2Cc2ccccc2)C(=O)C(=O)N1CC1CCCCC1	-15	.	-14%	.	.	-25%
COc1cc2c(cc1NC(=O)C(C)Oc1ccc(Cl)cc1Cl)oc1ccccc12 (configuration not stated)	.	-46%	-20%	0%	0%	-24%
COc1ccc(-c2nc(-c3cccc(C)c3)nc(N3CCN(C)CC3)c2C#N)cc1	-20	-16%	15µM*	8%	1%	16µM*
Cc1ccc(N2CCN(C(=O)Nc3cccc([N+](=O)[O-])c3)CC2C)cc1 (configuration not stated)	-71*	0%	-8%	13%	-3%	?
O[C@H]1CN(CC2CCCCC2)[C@@H](c2ccccc2)C[C@@H]1n1cc(C2CC2)nn1	16	-50%	-22%	?	.	?
CC(C)c1c(C(=O)N/N=C/c2cccc(OCc3ccc(F)cc3)c2)nnn1-c1nonc1N	-83*	-43%	?	?	4%	16µM*
COc1cccc(C(NC(C)=O)c2nc(-c3ccc(F)c(Cl)c3)cs2)c1 (configuration not stated)	-23	-19%	-14%	-10%	.	-25%
COc1cc(N(C)C)ccc1/C=C/c1ccnc2ccccc12	.	-39%	10µM*	152%	.	25µM*
CCc1nnc2c(N3CCN(c4cc(Cl)ccc4C)CC3)nc3ccccc3n12	.	6%	-5%	0%	0%	-13%
O=C1/C(=C/c2ccco2)SC(=S)N1C1CCS(=O)(=O)C1 (configuration not stated)	-9	-9%	15µM*	-9%	-5%	16µM*
NCC(=O)Nc1ccc(Cl)cc1C(=O)c1ccc[nH]1	5	-24%	0.16µM*	0%	12%	0.12µM*
CCN(CC)c1ccc(-c2nn3c(-c4ccccc4OC)nnc3s2)cc1	0	-46%	1.3µM*	?	-3%	1.2µM*
CCN(CC)Cc1c(C(=O)N/N=C(\C)c2ccncc2)nnn1-c1nonc1N	37	-1%	1%	-2%	.	-9%
Cc1ccccc1-c1noc(-c2ccc(N3CCCCC3)c([N+](=O)[O-])c2)n1	.	-20%	?	12%	6%	12µM*
COc1ccc(NC(=O)c2ccc(NCCCN3CCOCC3)c([N+](=O)[O-])c2)cc1	?	-15%	21µM*	-26%	2%	18µM*
